In PubChem BioAssay (Tox21):
Results filed as inconclusive are left out. Calls of active or inactive are those of the source. Unless noted, calls follow the shape of the full dose curve.

Columns and labels:
[1] = Nuclear factor erythroid 2-related factor 2/antioxidant responsive element (Nrf2/ARE) small molecule agonists: qHTS cell viability counter screen in human keratinocytes (AID 1919968; active = well fitted curve in the direction sought with a large enough effect in the repeat runs; an effect the other way counts as inactive or inconclusive; also: nearly all actives have a fitted effect of over 55% in size)
Procedure, shortened: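 Stably transfected HaCaT (KeratinoSens), 1,500/well. Test agents in DMSO were applied for 23 h, 37 C/5% CO2. CellTiter-Fluor was incubated 1 h before the fluorescence read.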

[2] = Nuclear factor erythroid 2-related factor 2/antioxidant responsive element (Nrf2/ARE) small molecule agonists: luciferase reporter gene qHTS assay in human keratinocytes (AID 1919969); also: nearly all actives have a fitted effect of over 35% in size
[3] = target: Gonadotropin-releasing hormone receptor (Homo sapiens) (UniProt P30968); test: Human gonadotropin-releasing hormone receptor (GnRHR) small molecule agonists, calcium flux assay in GnRHR-HEK293 cells (AID 1920063); also: nearly all actives have a fitted effect of over 35% in size
Procedure, shortened: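 Stable human GnRHR HEK293 line. 18 h plating, then calcium dye for 1 h at 37 C. Agonist-mode compound addition from DMSO stocks; fluorescence monitored 3 min.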

[4] = target: KiSS-1 receptor (Homo sapiens) (UniProt Q969F8); test: Human kisspeptin (KISS1R) small molecule agonists, calcium flux assay in KISS1R-HEK293 cells (AID 1920064; active = well fitted curve in the direction sought with a large enough effect in the repeat runs; an effect the other way counts as inactive or inconclusive)
Procedure, shortened: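 After overnight (18 h) culture at 37 C/5% CO2, human KISS1R-HEK293 cells received calcium dye for 1 h, then test compound; emission at 540 nm (excitation 480 nm) was tracked for 3 min.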

[5] = G protein-coupled receptor (GPCR) small molecule agonists, calcium flux assay: HEK293 wild type cell line counter screen (AID 1920065)
Procedure, shortened: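 Following 18 h incubation at 37 C/5% CO2, plates got calcium dye for 1 h; compounds, ATP or DMSO were then pinned in and fluorescence followed kinetically (480/540 nm).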

[6] = p53 small molecule agonists, cell-based qHTS assay with human liver microsomes (AID 1963577)
Procedure, shortened: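 p53RE-bla cells, 4,000/well, compound added after 5 h, with human liver microsomes 0.5 mg/mL and NADPH 0.5 mg/mL final; 16 h at 37 C, then LiveBLAzer 2 h RT, fluorescence.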

[7] = p53 small molecule agonists, cell-based qHTS assay with rat liver microsomes (AID 1963578)
Procedure, shortened: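 p53RE-bla cells, 4,000/well, pre-incubated 5 h, then given compounds plus rat liver microsomes (0.5 mg/mL final) and NADPH (0.5 mg/mL final). Incubation 16 h at 37 C; beta-lactamase reporter read by LiveBLAzer fluorescence after 2 h at room temperature.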

[8] = p53 small molecule agonists, cell-based qHTS assay with human liver microsomes: qHTS cell viability counter screen (AID 1963579); also: nearly all actives have a fitted effect of over 45% in size
Procedure, shortened: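 p53RE-bla cells, 4,000/well, dosed 5 hours after plating, with human liver microsomes (0.5 mg/mL final) plus NADPH (0.5 mg/mL final), 16 hours at 37 C. Viability read as CellTiter-Glo luminescence after 30 min at room temperature.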

[9] = p53 small molecule agonists, cell-based qHTS assay with rat liver microsomes: qHTS cell viability counter screen (AID 1963580); also: nearly all actives have a fitted effect of over 45% in size
Procedure, shortened: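 Rat liver microsome (0.5 mg/mL final) and NADPH (0.5 mg/mL final) co-incubation with compounds for 16 h at 37 C on HCT-116 p53RE-bla cells; cytotoxicity taken from intracellular ATP luminescence.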

[10] = p53 small molecule agonists, cell-based qHTS assay: qHTS cell viability counter screen (AID 1963581); also: nearly all actives have a fitted effect of over 45% in size
Procedure, shortened: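 qHTS counter screen: 16 h compound exposure at 37 C of p53RE-bla HCT-116 cells (4,000 per well, seeded 5 h prior), cell viability by ATP luminescence.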

[11] = p53 small molecule agonists, cell-based qHTS assay (AID 1963582; active = well fitted activation curve with a large enough effect in the signal ratio in the repeat runs, not every such curve was filed as active; the % refers to the signal ratio)
Procedure, shortened: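 Measured: fluorescence from cleaved LiveBLAzer substrate. System: p53RE-bla cells, 16 h compound treatment at 37 C, 2 h substrate step at room temperature.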

[12] = target: 5-hydroxytryptamine receptor 2A (Homo sapiens) (UniProt P28223); test: 5-hydroxytryptamine receptor 2A (HTR2A) small molecule antagonists, cell-based qHTS assay (AID 1963586); also: nearly all actives have a fitted effect of over 45% in size
Procedure, shortened: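 CHO cells stably expressing human HTR2A were plated for 18 h at 37 C, then loaded with calcium dye for 1 h. Compounds were preincubated 5 min at room temperature before DOI (4 nM solution) was added. Kinetic fluorescence was read for 3 min.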

[13] = target: 5-hydroxytryptamine receptor 2A (Homo sapiens) (UniProt P28223); test: 5-hydroxytryptamine receptor 2A (HTR2A) small molecule agonists, cell-based qHTS assay (AID 1963587); also: nearly all actives have a fitted effect of over 30% in size
Procedure, shortened: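 Kinetic calcium-flux fluorescence (2 min, 1 sec intervals) after compound addition in agonist mode. HTR2A-CHO cells were cultured 18 h, then dye-loaded 1 h at 37 C.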

[14] = target: Muscarinic acetylcholine receptor M1 (Homo sapiens) (UniProt P11229); test: Cholinergic receptor muscarinic 1 (CHRM1) small molecule antagonists, cell-based qHTS assay (AID 1963588); also: nearly all actives have a fitted effect of over 40% in size
Procedure, shortened: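 Compounds were tested at 15 concentrations in three independent runs. Dye-loaded CHRM1-CHO cells were exposed 5 min at room temperature before stimulation by acetylcholine added at 50nM. Intracellular calcium was read kinetically on FDSS for 3 min.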

[15] = target: Muscarinic acetylcholine receptor M1 (Homo sapiens) (UniProt P11229); test: Cholinergic receptor muscarinic 1 (CHRM1) small molecule agonists, cell-based qHTS assay (AID 1963589); also: nearly all actives have a fitted effect of over 35% in size
Procedure, shortened: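 Kinetic fluorescence (1 s intervals) of calcium-sensitive dye in human M1 CHO cells after compound addition; cells pre-incubated 18 h at 37 C/5% CO2 and dye-loaded 1 h.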

[16] = cAMP Responsive Elements (CRE) small molecule agonists, cell-based qHTS assay (AID 1963590)
Procedure, shortened: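 Test agents in DMSO were incubated 3 h at 37 C/5% CO2 with CRE-bla HEK 293T cells seeded 18 h earlier; LiveBLAzer B/G FRET substrate was added and read after 2 h at room temperature.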

[17] = cAMP Responsive Elements (CRE) small molecule antagonists, cell-based qHTS assay (AID 1963591; active = well fitted inhibition curve with a large enough effect in the signal ratio in the repeat runs, not every such curve was filed as active; the % refers to the signal ratio)
Procedure, shortened: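 Reporter line CRE-bla HEK 293T in dialyzed-FBS DMEM; cells preincubated 18 h, treated 3 h with compound plus NKH477 (0.25 uM final); LiveBLAzer FRET, 2 h RT.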

[18] = target: Beta-2 adrenergic receptor (Homo sapiens) (UniProt P07550); test: Adrenergic beta2 receptor (ADRB2) small molecule antagonists, cell-based qHTS assay (AID 1963592); also: series mostly up to about 92 µM; nearly all actives have a fitted effect of over 50% in size
Procedure, shortened: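 Assay format: CHO-ADRB2 cells, 18-20hr seeding at 37C/5% CO2, then compound plus 1nM isoproterenol agonist mix for 0.5hr RT. Homogeneous time-resolved fluorescence cAMP detection after 1hr, expressed as 665/615 nm ratio.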

[19] = target: Beta-2 adrenergic receptor (Homo sapiens) (UniProt P07550); test: Adrenergic beta2 receptor (ADRB2) small molecule agonists, cell-based qHTS assay (AID 1963593);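 also: CHO cells stably overexpressing human ADRB2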
Procedure, shortened: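 CHO cells stably over-expressing ADRB2 were plated overnight at 37C, then dosed with compounds plus a stimulation mix containing 100uM IBMX and 25uM Ro-20-1724 for 0.5hr at room temperature. cAMP was measured by HTRF competition, 1hr.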

[20] = target: D(2) dopamine receptor (Homo sapiens) (UniProt P14416); test: Dopamine D2 receptor (DRD2) small molecule agonists, cell-based qHTS assay (AID 1963594); also: nearly all actives have a fitted effect of over 35% in size
Procedure, shortened: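 cAMP accumulation in DRD2-HEK293 cells measured by HTRF after 1 h detection; compounds added 10 min before NKH477 (200nM […]) forskolin-analogue stimulation, 30 min at room temperature, with Ro20-1724 present at 0.1 mM final.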

Measured: Potency

Sequence of 5-hydroxytryptamine receptor 2A (Homo sapiens) (P28223 whole entry, looked up): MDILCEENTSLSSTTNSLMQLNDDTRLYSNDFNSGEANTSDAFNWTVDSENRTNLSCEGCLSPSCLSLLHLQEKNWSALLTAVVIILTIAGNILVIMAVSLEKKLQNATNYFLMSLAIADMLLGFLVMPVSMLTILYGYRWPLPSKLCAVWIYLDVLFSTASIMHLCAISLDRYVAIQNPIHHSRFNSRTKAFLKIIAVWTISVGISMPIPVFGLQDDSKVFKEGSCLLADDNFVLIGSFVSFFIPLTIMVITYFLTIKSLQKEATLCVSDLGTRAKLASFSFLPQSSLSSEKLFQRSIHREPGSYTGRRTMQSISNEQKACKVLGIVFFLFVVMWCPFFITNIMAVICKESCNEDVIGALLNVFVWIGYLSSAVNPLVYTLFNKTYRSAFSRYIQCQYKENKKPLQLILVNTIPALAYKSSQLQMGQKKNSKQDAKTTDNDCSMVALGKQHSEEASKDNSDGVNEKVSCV
Sequence of Muscarinic acetylcholine receptor M1 (Homo sapiens) (P11229 whole entry, looked up): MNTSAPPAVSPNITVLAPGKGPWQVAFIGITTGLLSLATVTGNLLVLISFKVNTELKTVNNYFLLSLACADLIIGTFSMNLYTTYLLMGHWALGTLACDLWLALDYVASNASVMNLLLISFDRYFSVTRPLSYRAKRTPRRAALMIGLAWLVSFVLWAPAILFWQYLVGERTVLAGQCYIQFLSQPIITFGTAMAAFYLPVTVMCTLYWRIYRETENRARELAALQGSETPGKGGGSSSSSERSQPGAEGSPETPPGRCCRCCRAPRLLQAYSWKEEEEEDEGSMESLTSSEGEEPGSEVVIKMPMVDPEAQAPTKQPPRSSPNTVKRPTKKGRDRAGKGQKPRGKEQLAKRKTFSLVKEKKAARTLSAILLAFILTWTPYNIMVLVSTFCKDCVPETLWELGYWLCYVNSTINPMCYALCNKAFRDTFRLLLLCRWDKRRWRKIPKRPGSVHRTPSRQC
Sequence of KiSS-1 receptor (Homo sapiens) (Q969F8 whole entry, looked up): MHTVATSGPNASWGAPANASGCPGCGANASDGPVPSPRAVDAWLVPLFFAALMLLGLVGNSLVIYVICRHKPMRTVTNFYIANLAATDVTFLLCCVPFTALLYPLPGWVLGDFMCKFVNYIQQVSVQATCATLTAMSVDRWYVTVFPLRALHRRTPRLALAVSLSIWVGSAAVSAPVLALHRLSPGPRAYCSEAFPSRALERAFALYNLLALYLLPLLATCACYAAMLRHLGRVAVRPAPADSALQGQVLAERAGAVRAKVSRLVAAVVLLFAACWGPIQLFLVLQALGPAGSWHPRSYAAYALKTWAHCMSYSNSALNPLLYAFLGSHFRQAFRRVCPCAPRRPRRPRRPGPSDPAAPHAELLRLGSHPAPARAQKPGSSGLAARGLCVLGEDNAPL
Sequence of Gonadotropin-releasing hormone receptor (Homo sapiens) (P30968 whole entry, looked up): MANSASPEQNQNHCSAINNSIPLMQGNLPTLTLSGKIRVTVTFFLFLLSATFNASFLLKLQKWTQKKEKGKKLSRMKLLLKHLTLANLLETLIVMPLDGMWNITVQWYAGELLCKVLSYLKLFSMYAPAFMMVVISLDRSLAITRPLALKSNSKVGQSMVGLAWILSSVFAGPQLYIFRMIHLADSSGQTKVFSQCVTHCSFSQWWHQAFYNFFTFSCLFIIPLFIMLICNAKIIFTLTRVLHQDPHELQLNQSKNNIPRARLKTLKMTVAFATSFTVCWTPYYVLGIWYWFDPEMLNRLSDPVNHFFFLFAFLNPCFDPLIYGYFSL
Sequence of D(2) dopamine receptor (Homo sapiens) (P14416 whole entry, looked up): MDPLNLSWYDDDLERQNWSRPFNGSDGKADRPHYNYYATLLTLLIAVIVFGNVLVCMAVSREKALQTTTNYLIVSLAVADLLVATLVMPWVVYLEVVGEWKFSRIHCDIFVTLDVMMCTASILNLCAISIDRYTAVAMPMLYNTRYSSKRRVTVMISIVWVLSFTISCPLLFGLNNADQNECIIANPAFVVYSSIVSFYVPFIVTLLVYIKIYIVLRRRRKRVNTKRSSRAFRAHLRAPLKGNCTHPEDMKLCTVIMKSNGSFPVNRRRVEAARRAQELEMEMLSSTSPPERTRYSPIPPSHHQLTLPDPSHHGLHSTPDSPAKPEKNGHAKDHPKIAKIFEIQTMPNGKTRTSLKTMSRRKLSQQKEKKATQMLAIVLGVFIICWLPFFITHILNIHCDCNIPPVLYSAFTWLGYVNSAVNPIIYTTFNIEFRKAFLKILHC
Sequence of Beta-2 adrenergic receptor (Homo sapiens) (P07550 whole entry, looked up): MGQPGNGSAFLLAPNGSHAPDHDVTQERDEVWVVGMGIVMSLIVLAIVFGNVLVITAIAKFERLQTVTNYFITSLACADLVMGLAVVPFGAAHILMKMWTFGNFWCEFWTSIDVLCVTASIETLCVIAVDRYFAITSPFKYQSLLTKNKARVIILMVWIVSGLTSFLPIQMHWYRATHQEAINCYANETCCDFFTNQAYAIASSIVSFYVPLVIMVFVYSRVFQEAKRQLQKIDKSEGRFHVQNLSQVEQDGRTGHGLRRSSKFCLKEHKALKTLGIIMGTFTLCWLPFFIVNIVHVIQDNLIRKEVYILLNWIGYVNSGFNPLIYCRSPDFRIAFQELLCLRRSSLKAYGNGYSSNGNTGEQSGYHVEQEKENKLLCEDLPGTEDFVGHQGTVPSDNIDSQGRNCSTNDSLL

C=CC(=O)OCCN(CC)CC
inactive: all assays above

NC(=O)C1CO1 (stereo not given)
inactive: all assays above

CC(=O)c1ccccc1N
inactive: all assays above

COc1ccc(C(=O)NCc2ccc(OCCN(C)C)cc2)cc1OC
inactive: all assays above

CCN(CC)S(=O)(=O)c1ccc(C(=O)O)cc1
inactive: all assays above

N=C(N=C(N)N)N1CCOCC1
inactive: all assays above

CCc1occc(=O)c1O
inactive: all assays above
